The text below walks through data of PubChem BioAssay AID463173 (ICCB-Longwood Screening Facility, Harvard Medical School, 2010).

Screen size: about 52,000 compounds; about 1,700 (3.3%) were called active. Shown is part of a subset that was picked to be rich in actives. Unmarked numbers belong to inactive results. Cut-off read from the data, not from the text of the source: active = survival mostly below about 52% (no sharp cut-off); inactive = mostly above about 56%.

The subject of this test is Wild type. Kind of test: growth inhibition of S. aureus wild type versus tarO mutant, primary screen, teichoic acid synthesis inhibitors, RN4220, OD600 (AID 463173). The settings on record: S. aureus RN4220 wild type/DeltatarO growth, OD600, 18 h, hits give low values, screened at 18.75 µg/mL (by protocol).
For `CCOC(=O)CSc1ccc2nnc(CCNS(=O)(=O)c3ccccc3)n2n1`, the survival was 87%.
The same measure for `CC(C)c1ccc(NC(=O)Cn2c(=O)oc3cc(S(=O)(=O)N4CCCC4)ccc32)cc1`: 124%; for `CCCCCSc1nc2sc3c(c2c(=O)n1-c1ccccc1)CCN(C(C)=O)C3`: 58%.
For `Cc1ccc(Nc2nc(N)nc(CSc3nc4ccccc4s3)n2)cc1`, the survival was 32%.
Take `COc1ccc(N2CCN(c3oc(/C=C/c4cccc(OC)c4)nc3C#N)CC2)cc1`: the survival was 83%.
Turning to `N#CC(C#N)=C(N)/C(C#N)=C\c1ccc(-c2ccccc2)o1`, the survival is 129%.
`Cc1cccc(C(=O)OCc2cc(=O)n3ccsc3n2)c1`: the survival is 71%.
For `CCOC(=O)c1cnc2ccccc2c1Nc1ccc(N2CCOCC2)cc1`, the survival was 68%.
For `CCCNC(=O)c1ccc2c(c1)ncn2-c1ccc(C)cc1C`, the survival is 59%.
The same measure for `Cc1ccc(N2CCN(c3nc4ccc(C)cc4n4nnnc34)CC2)c(C)c1`: 76%; for `COc1cccc(OCc2nc3ccccc3n2CCOc2ccc(C)cc2)c1`: 62%.
The same measure for `COCCCNC(=O)C1CCN(c2nnc(-n3cccc3CNc3ccc(C)cc3)s2)CC1`: 72%.
The same measure for `CC(C)Cn1c(N2CCN(C(=O)Nc3ccc(Cl)cc3)CC2)nc2ccccc21`: 99%; for `O=C(NCc1cccc(Cl)c1)c1cnc(N2CCCCC2)c2ccccc12`: 89%; for `O=c1c(N2CCN(c3cccc(C(F)(F)F)c3)CC2)csc2ccc(Cl)cc12`: 74%.
Consider `Cc1oc(-c2ccc(C(=O)NCc3ccccc3)cc2)nc1CN1CCc2ccccc21`, for which the survival was 80%.
For `O=C(NCc1ccco1)c1ccc(Cn2c(SCc3ccccc3F)nc3cccnc32)cc1`, the survival is 74%.
With `CCCCN(c1ccccc1)c1ncnc2c1cnn2-c1cccc(C)c1`, the survival is 68%.
Regarding `Cc1sc(-n2cccc2)c(C(C)NC(=O)Nc2cccc(C(F)(F)F)c2)c1C` (stereo unspecified), the survival is 6% (active).
Take `CCCCNC(=O)CSc1nc2ccccc2nc1Cc1ccc(C)cc1`: the survival is 72%.
With `COc1ccc(-c2noc(CCC(=O)N(C)c3cc(Cl)ccc3OC)n2)cc1`, the survival was 20%.
Take `Cc1ccc2nc(Cl)c3cc(C(=O)N4CCCC(C)C4)sc3c2c1` (stereo unspecified): the survival was -2% (active).
Consider `Cc1ccc(C(=O)NC2CC3CCCC(C2)N3C(=O)NC2CCCCC2)cc1` (stereo unspecified), for which the survival was 101%.
On to `CCCCOc1ccc(S(=O)(=O)Nc2ccc(-c3ccc(N4CCCCCC4)nn3)cc2)cc1`, for which the survival was 75%.
With `Cc1ccc(Sc2c(C)nn(-c3ccccc3)c2OC(=O)C(C)(C)C)cc1`, the survival was -6% (active).
As for `Cc1cccc(Cn2c(CNS(=O)(=O)c3ccc(C(C)C)cc3)nc3cccnc32)c1`, the survival was 78%.
On to `COC(=O)c1cc(S(=O)(=O)NCC2CCN(Cc3cccc(F)c3)CC2)c[nH]1`, for which the survival was 90%.
To `Cc1cc(S(=O)(=O)Nc2ccc(O)c(Sc3nc4ccccc4s3)c2)ccc1Cl` belongs -2% (active).
Take `CCCN1CCN(CCCNC(=O)c2cc3c(s2)-c2ccccc2OC3)CC1`: the survival was 83%.
In the case of `Cc1ccc(-n2nc(C(=O)N3CCCCC3C)c(=O)n(C)c2=O)cc1` (stereo unspecified), the survival is 80%.
On to `CCC(=O)Oc1c(Sc2ccc(Cl)cc2)c(C)nn1C(C)(C)C`, for which the survival is 60%.
In the case of `COc1ccc(C2C(=O)N(C3CCCCC3)CC(=O)N2CCc2ccc(C)cc2)cc1OC` (stereo unspecified), the survival is 82%.
Turning to `CC(C)(C)C(=O)Nc1ccc(-c2nc3ccc(NC(=O)C(C)(C)C)cc3[nH]2)cc1`, the survival was 148%.
For the compound `O=C(CCS(=O)(=O)c1ccccc1)N(Cc1cccnc1)c1nc2ccc(F)cc2s1`, the survival is 124%.
With `COc1ccc(-c2cc(C)no2)cc1S(=O)(=O)N1CCc2ccccc21`, the survival is 76%.
Turning to `O=C(Nc1ccccc1)c1cn(-c2ccccc2)nc1-c1ccccc1`, the survival was 86%.
Take `COc1cc(-c2noc(CCC(=O)Nc3cc(C)ccc3C)n2)cc(OC)c1OC`: the survival is 82%.
Consider `Cc1cc(F)ccc1NC(=O)Cn1cc(S(=O)(=O)NC(C)C)c(S(=O)(=O)NC(C)C)c1`, for which the survival is 73%.
For the compound `CCOCCCn1c(SCC(=O)NCCCOC)nc2c(sc3ccccc32)c1=O`, the survival was 134%.
The same measure for `COc1cc(OC)c(NC(=O)c2c(C)oc3nc(C)nc(N4CCOCC4)c23)cc1Cl`: 81%.
As to `O=C(Cc1cccs1)NC1CC(=O)N(c2ccccc2)C1` (stereo unspecified), the survival was 78%.
For the compound `Cc1oc(-c2cccc(Cl)c2)nc1CN1CCCC(C(=O)NCc2ccc(Cl)cc2)C1` (stereo unspecified), the survival is -1% (active).
Regarding `CC(=O)c1cccc(Nc2ccc3cc(S(=O)(=O)N4CCCC4)ccc3n2)c1`, the survival is 73%.
Regarding `CCc1nc(C)cn1S(=O)(=O)c1ccc(Cl)c(Cl)c1OC`, the survival is 77%.
As to `CC(C)OCCCn1c(=O)c2ccccc2n2c(-c3ccccc3F)nnc12`, the survival was 88%.
To `Cc1ccc(Cl)c2c1N[C@@H](c1ccc(C(=O)O)cc1)[C@H]1CC=C[C@@H]21` belongs 10% (active).
To `COc1ccc(OC)c(NC(=O)Cn2cc(C(=O)c3ccc(Cl)cc3)c(=O)c3cc(OC)ccc32)c1` belongs 68%.
`COc1ccc(-c2cc(C(=O)Oc3ccc(C)c(C)c3)c3ccccc3n2)cc1`: the survival is 30%.
Take `O=C1N(Cc2ccccc2)c2ccccc2C1(O)c1c[nH]c2ccccc12` (stereo unspecified): the survival was 67%.
With `CN(C)CCCNC(=O)C(=O)NCC(c1ccc2c(c1)OCO2)N1CCOCC1` (stereo unspecified), the survival was 124%.
For `CCOC(=O)c1cccc(NC(=O)C(C)n2c(C)c3cnn(-c4ccccc4)c(=O)c3c2C)c1` (stereo unspecified), the survival was 128%.
The same measure for `COC(=O)c1cc2oc3ccccc3c2n1CC(=O)Nc1ccc(C)cc1C`: 86%.
On to `CC(CC(=O)Nc1ccc(Br)cc1F)S(=O)(=O)c1ccc2c(c1)NC(=O)CO2` (stereo unspecified), for which the survival is 63%.
The same measure for `Cn1ncc2c(N3CCN(c4ccccc4Cl)CC3)ncnc21`: 127%; for `CCN(CC)C(=O)Cn1c(SCC(=O)Nc2ccc(C)c(C)c2)nc2ccccc21`: 133%; for `COc1ccc(-c2nsc(NC(=O)C(C)Oc3ccc(Cl)c(C)c3)n2)cc1` (stereo unspecified): 67%.
To `O=C(CSc1ccc2ccccc2n1)Nc1nsc(-c2ccc(Cl)cc2)n1` belongs 68%; to `Cc1cccc(N2CCN(C(=O)c3cnc4c(C)cccn4c3=O)CC2C)c1` (stereo unspecified), 0% (active).
Regarding `CCCn1c2ccccc2c2cnn(CC(=O)NCCc3ccc(C)cc3)c(=O)c21`, the survival is 121%.
With `CCCN1CCN(C(=O)Cn2ncc3c4ccccc4n(Cc4cccc(Cl)c4)c3c2=O)CC1`, the survival is 80%.
The same measure for `CCOCCCN(Cc1ccco1)C(=O)c1cc2c(s1)-c1c(C)cccc1OC2`: 12% (active).
To `Cc1cccc(Cc2c(C)nc3c(-c4ccccc4)c(C)[nH]n3c2=O)c1` belongs 4% (active); to `COc1cc(-c2nc(SCC(=O)Nc3ccc(C)cc3)c(-c3ccc(F)cc3)[nH]2)cc(OC)c1OC`, 106%.
The same measure for `CN(C)c1ccc(CNC(=O)C2COc3ccccc3C2)cc1` (stereo unspecified): 0% (active).
For `O=C(CSCc1cnn(-c2ccccc2)c1-n1cccc1)NCc1cccc(Cl)c1`, the survival was 91%.
Turning to `Cc1cnc2c(c1SCC(=O)N(C)c1ccccc1)c(=O)n(C)c(=O)n2C`, the survival is 100%.
On to `CCOC(=O)C1CCN(C(=O)c2ccc3c(c2)sc2nc(-c4ccccc4)cn23)CC1`, for which the survival was 42%.
Regarding `Cc1cc(C)c(Cn2c3ccccc3c3cnn(CC(=O)N4CCCCCC4)c(=O)c32)c(C)c1`, the survival was 1% (active).
To `O=C(Nc1nnc(S(=O)(=O)N2CCCc3ccccc32)s1)c1cccc(Cl)c1` belongs 6% (active).
`Cc1ccc(Sc2c(C)nn(C(C)(C)C)c2OC(=O)CC(C)C)cc1`: the survival is -8% (active).
As to `CC1(CCC(=O)O)NNC(=S)NN1`, the survival is 101%.
Take `Cc1ccc(N(C)C(=O)C2CCCN(c3ncnc4c3nc3n4CCCCC3)C2)cc1C` (stereo unspecified): the survival was 127%.
As to `Cc1ccc(C(=O)N2CCN(c3ccccc3F)CC2)cc1NC(=O)c1nsc2ccccc12`, the survival was 87%.
The same measure for `Cc1ccc(NC(=O)c2c(NC(=O)C(F)(F)F)sc3c2CCCCC3)cc1`: -3% (active); for `O=C(CC(c1cccs1)N1Cc2ccccc2C1=O)Nc1ccc(Cl)cc1` (stereo unspecified): 129%; for `Cc1cc(C)cc(OCc2ccc(C(=O)Nc3ccccc3F)o2)c1`: 72%.
As to `Cc1ccc(-c2onc(C)c2C)cc1S(=O)(=O)NCc1ccco1`, the survival was 112%.
`Oc1ccccc1-c1nc(/C=C/c2ccccc2Cl)no1`: the survival was 81%.
Consider `COc1ccccc1CNC(=O)c1cc2c(-c3ccc(Cl)cc3)nn(C)c2s1`, for which the survival was 151%.
As for `Cc1cccc(N2CCN(c3ncnc4c3nc3n4CCCCC3)CC2C)c1` (stereo unspecified), the survival is 75%.
For `CC(C)(C)C(=O)Nc1ccc2nc(SCCOc3ccccc3Cl)sc2c1`, the survival was 99%.
With `O=S(=O)(c1ccccc1)c1nc(-c2ccccc2F)oc1N1CCOCC1`, the survival was 77%.
Regarding `Cc1cc(C)cc(NC(=O)Cc2c(C(=O)O)c(C)cn2C)c1`, the survival is 47%.
On to `Cc1ccc(C)c(NC(=O)CCc2nc(-c3ccc(C(C)(C)C)cc3)no2)c1`, for which the survival was 109%.
As for `CC(C)C(c1nnnn1Cc1ccccc1)N1CCCc2ccccc21` (stereo unspecified), the survival was 122%.
The same measure for `CCCSCCCNC(=O)c1cc2n(n1)CCCN(Cc1ccc(C)cc1)C2=O`: 113%.
The same measure for `Cc1nc2nc(SCC(=O)NCCc3ccc(Cl)cc3)nn2c(C)c1Cc1ccccc1`: 56%.
Turning to `CC(=O)NCCNc1nc2c(S(=O)(=O)c3ccc(C)c(C)c3)nnn2c2ccc(Cl)cc12`, the survival was 80%.
For `N#C/C(=C\c1ccc(F)cc1)c1nc(-c2ccc(-c3ccccc3)cc2)cs1`, the survival is 74%.
For `Cc1ccc(NC(=O)Cc2coc3ccc(C(C)C)cc23)cc1Cl`, the survival was 53%.
To `FC(F)(F)c1ccc(-c2noc(-c3ccccc3Br)n2)cc1` belongs 89%.
